Measurements from ChEMBL document CHEMBL4513146, “CO-ADD screening of Karazin Kharkiv National University (Ukraine) compounds”.
The whole screen tested about 23,000 compounds, of which about 30 (0.1%) showed an effect of 50% or more. The list comes from a sample in which strong results are over-represented; it also holds similar structures and randomly drawn compounds. Measured potencies and affinities stand elsewhere.

tested on: Pseudomonas aeruginosa; conditions: Concentration 32 ug.mL-1;; ASSAY_TEST Inhibition of Bacterial Growth; detection method Absorption (OD600); MEDIA CAMHB; plate type 384well; NBS; CORNING #3640; time 18 hr

**Q.** `COc1ccc(-c2cc3c4nn(CC(=O)Nc5ccc(F)cc5)c(=O)n4ccn3n2)cc1` was tested. Which Inhibition did it give?
**A.** Its Inhibition is -1.39%.

**Q.** How did the Inhibition turn out when `O=C(CSc1nnc2c(=O)n(Cc3ccc(F)cc3)ccn12)NC1CCCC1` was run?
**A.** The Inhibition was 8.47%.

**Q.** Which Inhibition does the source give for `Cc1ccc(Oc2nccn3c(=O)n(CC(=O)Nc4ccc(Cl)cc4F)nc23)cc1` here?
**A.** The Inhibition was 0.79%.

**Q.** With `Cc1cccc(N(Cc2ccc(F)cc2)S(=O)(=O)c2cccn3c(C)nnc23)c1` as the compound, how does the Inhibition read?
**A.** Its Inhibition is 11.57%.

**Q.** With `COc1cccc(CSc2nnc3c(=O)n(-c4ccc(Br)cc4)ccn23)c1` as the compound, how does the Inhibition read?
**A.** Its Inhibition is 16.71%.

**Q.** How did the Inhibition turn out when `Cc1ccccc1Oc1nccn2c(=O)n(CC(=O)Nc3ccc(Cl)c(Cl)c3)nc12` was run?
**A.** The Inhibition was 3.97%.

**Q.** With `O=C(Cn1nc2c(Sc3ccccc3)nccn2c1=O)Nc1ccc(Br)cc1F` as the compound, how does the Inhibition read?
**A.** Its Inhibition is 11.79%.

**Q.** With `COc1ccc(CNC(=O)CCc2nnc3c4cc(-c5ccc(Cl)cc5)nn4ccn23)cc1OC` as the compound, how does the Inhibition read?
**A.** The Inhibition was 9.37%.

**Q.** How did the Inhibition turn out when `O=C(Cn1nc2c(Sc3ccccc3)nccn2c1=O)Nc1ccc2c(c1)OCCO2` was run?
**A.** The Inhibition was 17.83%.
